# Measurements: the supplement of paper PMC10338343
# ± gives the standard deviation.
# Tests used:
# [1] = tested on: MILI (PIWIL2) piRISC loaded with L1MC piRNA (26 nt); experiment: pre-steady-state target cleavage rate (min^-1); guide: L1MC piRNA 5'p-UAACUAAAUACUAUGCAAGCUGUAGG; higher = faster piRNA-guided slicing of the target
# Method in brief: (§1)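 Cleave-'n-Seq: 1 nM active affinity-purified piRISC with one synthetic guide and 0.1 nM transcribed, DNA-blocked target RNA library were mixed, with or without 500 nM GTSF1 partner protein, in HEPES–potassium acetate buffer at 33 °C for 0–8 or 0–960 min. Uncleaved targets were sequenced and normalised to depth and to weakly complementary targets, three trials were pooled, and k3 was capped at 0.0001 min^-1. The pre-steady-state cleavage rate was fitted […].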
# [2] = tested on: EfPiwi piRISC loaded with L1MC piRNA (26 nt); experiment: pre-steady-state target cleavage rate (min^-1); auxiliary factor: 500 nM Ephydatia muelleri Gtsf1; guide: L1MC piRNA 5'p-UAACUAAAUACUAUGCAAGCUGUAGG; MIWI and MILI are mouse PIWI proteins and EfPiwi is from a freshwater sponge; tags in brackets are library labels; higher = faster piRNA-guided slicing of the target
# Method in brief: as §1
# [3] = auxiliary factor: 500 nM mouse GTSF1
# [4] = auxiliary factor: none (no GTSF1)
Sequence,"pre-steady-state target cleavage rate [1, 3]",pre-steady-state target cleavage rate [2],"pre-steady-state target cleavage rate [1, 4]"
UCCUGGAUGACCUUGCAUAGUAUUUAGAUA,0.115 ± 0.034,0.00355 ± 0.0027,
UCCUGGAAGUGCUUGCAUAGUAUUUAGAAA,0.00889 ± 0.0052,0.00379 ± 0.0018,
UCCUGCUACAGGAUGCAUAGUAUUUAGAAA,0.0163 ± 0.0074,0.00248 ± 0.0014,
UCCUGGAUCAGCUUGGAUAGUAUUUAGAAA,0.0109 ± 0.0051,0.00249 ± 0.0024,
UCCUGGAUGAGCUUGCAUAAUAUUUAGUUA,0.266 ± 0.035,0.00543 ± 0.0021,
UCCUGCUAGAGCUUGCAUAGUAUUUAGUAA,0.161 ± 0.023,0.00419 ± 0.0014,
UCCUCCUACAGCUUGCAUAGUAAAAACAAA,0.0836 ± 0.022,0.00389 ± 0.0036,
UCCUCCAUCAGCUUGCAUAGUAUUUAGAAA,0.0615 ± 0.017,0.00539 ± 0.0026,
UCCUGGAACAGCUUGGAUAGUAUUUAGAAA,0.0385 ± 0.012,0.00373 ± 0.0019,
UCCUGGAUCAGCUUGCAUAGUAUUAAGUAA,0.178 ± 0.03,0.00602 ± 0.0026,
UCCUGGAACUGCUUGCAUACUAUUUAGUUA,0.076 ± 0.01,0.0046 ± 0.0019,
UCCUGGAACAGCUUGCAUAGUAUAUAGUAA,0.124 ± 0.022,0.00251 ± 0.0017,
UCCUCCUACAGCUUGCAUAGUAAAAUCAAA,0.0893 ± 0.023,0.0042 ± 0.0034,
UCCUGCUACAGCUUGCAUAGUAUUAAGAUA,0.019 ± 0.0078,0.00501 ± 0.0016,
UCCUGCUACAGCUUGCAUAGUAUUUAAUUA,0.126 ± 0.03,0.00612 ± 0.0025,
UCCUGCUACAGCUUGCAUAGCAUUUAGUUA,0.141 ± 0.022,0.00521 ± 0.0016,
UCCUGGAUGUGCUUGCAUAGUAUUUAGAAA,0.0532 ± 0.013,0.00293 ± 0.0018,
UCCUGGUACAGCUUGCAUAGUAUUCAGUUA,0.058 ± 0.017,0.00472 ± 0.0022,
UCCUGCUACAGCUUGCUAUAGUAUUUAGUUA,0.05 ± 0.017,0.0075 ± 0.002,
UCCUGGAUCUGCUUGCAUAGUAUUUAGAUA,0.0934 ± 0.016,0.00401 ± 0.0022,

Sequence,"pre-steady-state target cleavage rate [1, 3]",pre-steady-state target cleavage rate [2],"pre-steady-state target cleavage rate [1, 4]"
UCCUCCUACAGCUUGCAUAGUUAUUAGUUA,0.0492 ± 0.015,0.0094 ± 0.0036,
UCCUGCUACAGCUUGCAUAAGUAUUUAGUUA,0.0171 ± 0.0064,0.00273 ± 0.0019,
UCCUGCUUGUGCUUGCAUAGUAUUUAGUAA,0.0582 ± 0.015,0.00475 ± 0.0026,
UCCUGGAUCAGCUUGCAUAGUAUUAAGAAA,0.0751 ± 0.02,0.00459 ± 0.0022,
UCCUCCUAGUGCUUGCAUAGUAUUUACAAA,0.0188 ± 0.0067,0.00293 ± 0.0029,
UCCUGCUACAGCUUGCCAUAGUAUUUAGUUA,0.128 ± 0.015,0.00382 ± 0.0023,
UCCUGCUACAGCUUGCAUAGUAAAUAGUUA,0.17 ± 0.027,0.00532 ± 0.0029,
UCCUGGAACAGCUUGCAUAGUUUUUUGUUA,0.0493 ± 0.014,0.00325 ± 0.0013,
UCCUCCUACAGCUUGCAUAGUUAUUAGAAA,0.0109 ± 0.0053,0.00348 ± 0.0028,
UCCUGGAUCAGCUUGCAUAGUAUUAAGAUA,0.0716 ± 0.025,0.006 ± 0.0032,
UCCUCCUACAGCUUGCAUAGUAUAUACAAA,0.0968 ± 0.025,0.00313 ± 0.003,
UCCUGCUUGAGCUUGCAUAGUAUUUUCAAA,0.0372 ± 0.013,0.00207 ± 0.0018,
UCCUGGAACAGCUUGCAUACUAUUUUGUUA,0.0261 ± 0.0092,0.00252 ± 0.0023,
UCCUGCUACAGCUUGCAUAGUAUUAAGUAA,0.172 ± 0.042,0.00315 ± 0.0016,
UCCUGGAUGUCGAACGUUAGUAUUUUCAAA [g6:g13:cont:t1A],,,< 0.0001
UCCUGGAUGUCGAACCAUAGUAUUUAGUCA,,,< 0.0001
UCCUGCUACAGCUUGCAUUGUAUUUAGAUA,0.106 ± 0.017,0.00283 ± 0.0018,
UCCUGCUUCAGCUUGCAUAGUAUUUUCAAA,0.0882 ± 0.022,0.00362 ± 0.0023,
UCCUGCAUGAGCUUGCAUAGUAUUUACAAA,0.0926 ± 0.026,0.00266 ± 0.0017,
UCCUGCUUGAGCUUGCAUAGUAUUUAGAAA,0.148 ± 0.027,0.00479 ± 0.0016,

Sequence,"pre-steady-state target cleavage rate [1, 3]",pre-steady-state target cleavage rate [2],"pre-steady-state target cleavage rate [1, 4]"
UCCUGGAUCACGAUGCAUAGUAUUUAGUAA,0.173 ± 0.016,0.00397 ± 0.0033,
UCCUCCUACAGCUUGCAUAGUAUUUAGCUUA,0.253 ± 0.075,0.00683 ± 0.0027,
UCCUCCUACUGCUUGCAUAGUAUUUUCAAA,0.0284 ± 0.0085,0.00274 ± 0.0026,
UCCUGCUACAGCUUGCAUAGUUUAUAGUUA,0.0528 ± 0.017,0.00312 ± 0.0027,
UCCUCCUACAGCUUGCAAAGUAUUUAGAAA,0.0823 ± 0.015,0.00344 ± 0.0017,
UCCUGGAUCAGCUUGCAUAGUAUUUUGAUA,0.0355 ± 0.013,0.00716 ± 0.003,
UCCUGGAUCACCUUGCAUAGUAUUUAGUAA,0.247 ± 0.038,0.00344 ± 0.0031,
UCCUCGAUCAGCUUGCAUAGUAUUUUCAAA,0.0652 ± 0.014,0.00433 ± 0.0023,
UCCUCCUACAGCUUGCAUAGUAAAAAGUAA,0.0657 ± 0.019,0.00344 ± 0.0029,
UCCUGGAACAGCUUGCAAAGUAUUUAGAAA,0.166 ± 0.038,0.00418 ± 0.002,
UCCUCCUAGUCCUUGCAUAGUAUUUAGAAA,0.0654 ± 0.017,0.00217 ± 0.0013,
UCCUGGUACUGCUUGCAUAGUAUUUAGAUA,0.0302 ± 0.014,0.00378 ± 0.0019,
UCCUGCUUCAGCUUCCAUAGUAUUUAGUUA,0.0549 ± 0.018,0.00322 ± 0.0013,
UCCUGGUACAGCUUGCAUAGUAUUUACAAA,0.0693 ± 0.017,0.003 ± 0.002,
UCCUGGAUCAGCUUGCAUAGUAUUUAGCUUA,0.149 ± 0.021,0.0068 ± 0.0026,
UCCUGGAACAGCUUGCAUAGUAUUUUCAUA,0.0434 ± 0.013,0.00388 ± 0.002,
UCCUGGAUGUGCUUGCAUAGUAUUUAGUAUA,0.131 ± 0.019,0.00507 ± 0.0027,
UCCUGGAUGAGCUUGCAAAGUAAUUAGUUA,0.0348 ± 0.0091,0.00431 ± 0.0022,
UCCUGCUACACCUUGCAUAGUAUUUACUUA,0.102 ± 0.034,0.00306 ± 0.003,
UCCUCCUACAGCUUGCAUAGUAAUAAGUUA,0.129 ± 0.021,0.0073 ± 0.004,
